CHX counter: counter-screen for Shiga toxin inhibitors: cycloheximide protein synthesis inhibition; cell reporter, cycloheximide protein synthesis inhibition counterscreen; max response, %; hit rate 12% among 300,000; AID 2314; in the data active = max response mostly above about 13%, no sharp cut-off; inactive = mostly below about 14%; note: read at 38.3 µM for the half of the compounds with a filed dose
Lassa entry inh: inhibitors of Lassa virus binding or cell entry; Lassa virus pseudotype entry inhibition, cell reporter; Potency, µM (titrated, usually from 37.9 µM), usual class: inhibitors; hit rate 1.2% among 300,000; calls by dose curve; tested in HEK293 cells; note: nearly all actives have a fitted effect of over 50% in size
MARV entry inh: inhibitors of Marburg virus binding or cell entry; hit rate 1.8% among 300,000; AID 540276; Marburg virus pseudotyped entry inhibition, cell reporter; Potency, µM (highest dose often 37.8 µM), most hits filed as inhibitors; calls by dose curve; tested in HEK293 cells
Shiga toxin inh: Shiga toxin inhibition; Vero cells, Shiga toxin protein synthesis inhibition reporter; inhibition, % at 38.7 µM; hit rate 9.2% among 290,000; in the data active = inhibition mostly above about 28%, no sharp cut-off; inactive = mostly below about 43%
AMA1-RON2 inh: AMA1-RON2 (P. falciparum) interaction inhibition. AlphaScreen AMA1-biotinylated RON2 peptide binding. hit rate 0.2% among 360,000. Potency, µM (doses to about 58.2 µM), actives largely listed as inhibitors; active = well fitted inhibition curve with a large enough effect; inconclusive = small, poorly fitted or top-dose-only effect; inactive = no such curve, though single readings can be large or run the other way; note: nearly all actives have a fitted effect of over 45% in size
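AMA1 (3D7) with his tag at 25 nM final met compounds first, then biotinylated RON2 peptide at 25 nM; detection used donor plus acceptor beads, 10 µg/mL apiece, read by AlphaScreen after 30 min at room temperature.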
Hits are given with their value. The sample as a whole holds a higher share of hits than the screen did.

What do the screens show for `CCOc1ccc(NC(=O)c2cccnc2SC)cc1`?
CHX counter: 22; Lassa entry inh: inactive; MARV entry inh: inconclusive; Shiga toxin inh: inactive; AMA1-RON2 inh: inactive

Results for N#Cc1c(N2CCOCC2)nsc1-c1ccc(C(F)(F)F)cc1 ?
CHX counter: 29; Lassa entry inh: inconclusive; MARV entry inh: inconclusive; Shiga toxin inh: inactive; AMA1-RON2 inh: inactive

How did Cc1ccc(F)c(C(=O)N2CCCC(C)(C(=O)NS(=O)(=O)C3CC3)C2)c1F (stereo not given) do in these assays?
AMA1-RON2 inh: inactive

How did CCOC(=O)c1[nH]c(C)c(CCC(=O)Nc2ccc(C(C)=O)cc2)c1C do in these assays?
Lassa entry inh: inactive

How did COc1ccccc1C(=O)NCC(=O)Nc1ccc2c(c1)OCO2 do in these assays?
Lassa entry inh: inactive; MARV entry inh: inactive; AMA1-RON2 inh: inactive

Results for O=C1CC(c2ccccc2)CC(O)=C1C=Nc1ccc(O)cc1 (stereo not given) ?
CHX counter: 18; Lassa entry inh: inconclusive; MARV entry inh: inconclusive; Shiga toxin inh: inactive; AMA1-RON2 inh: inactive

Results for COc1ccc(CN2C(=O)C(CC(=O)NC3CC3)CC(C(=O)N(C)C)=C2C)cc1 (stereo not given) ?
AMA1-RON2 inh: inactive

What do the screens show for `CCOc1ccc(Br)cc1C(=O)N/N=C/c1cccnc1`?
CHX counter: inactive; Shiga toxin inh: inactive; AMA1-RON2 inh: inactive

What do the screens show for `CCOC(=O)c1ccc(Nc2nnc(C)c3ccccc23)cc1`?
CHX counter: 20; Lassa entry inh: inconclusive; MARV entry inh: inconclusive; Shiga toxin inh: 56; AMA1-RON2 inh: inactive

Results for O=[N+]([O-])c1ccc(-n2nnnc2-c2ccccc2)cc1 ?
CHX counter: inactive; Shiga toxin inh: inactive; AMA1-RON2 inh: inactive

Results for Cc1c(C(=O)N2CCCCCC2)c(S(=O)(=O)Nc2ccc(OC(F)(F)F)cc2)c(C)n1C ?
Lassa entry inh: inactive

Results for O=C(OCC12CC3CC(CC(C3)C1)C2)c1ccc(NCc2cc(O)ccc2O)cc1 ?
Lassa entry inh: 4.5µM; MARV entry inh: inconclusive; AMA1-RON2 inh: inactive

What do the screens show for `Brc1ccc(-c2nnc(SCCC3OCCCO3)o2)cc1`?
CHX counter: 41.6; Lassa entry inh: inactive; MARV entry inh: inactive; Shiga toxin inh: 59.4; AMA1-RON2 inh: inactive

What do the screens show for `O=C(NCC1CCCO1)C(c1ccncc1)N(Cc1cccs1)C(=O)CN1C(=O)c2ccccc2S1(=O)=O` (stereo not given)?
CHX counter: 11; Lassa entry inh: inactive; MARV entry inh: inactive; Shiga toxin inh: inactive; AMA1-RON2 inh: inactive

How did COc1ccc(OCC(=O)OCc2cc(=O)n3cc(C)sc3n2)cc1 do in these assays?
Lassa entry inh: inactive

Results for Cc1ccc(C)c(OCC(=O)O/N=C(\N)c2cccnc2)c1 ?
CHX counter: 19; Lassa entry inh: inactive; MARV entry inh: inactive; Shiga toxin inh: inactive; AMA1-RON2 inh: inactive

What do the screens show for `CCOC(=O)c1nc(NCc2ccccc2)sc1C`?
CHX counter: 63; MARV entry inh: inactive; Shiga toxin inh: 89; AMA1-RON2 inh: inactive

What do the screens show for `O=C(COC(=O)c1cnccn1)NCCc1ccccc1`?
CHX counter: inactive; Lassa entry inh: inactive; MARV entry inh: inactive; Shiga toxin inh: inactive; AMA1-RON2 inh: inactive

How did CCc1c(C)sc(NC(=O)C2CCCO2)c1C#N (stereo not given) do in these assays?
CHX counter: 17; Lassa entry inh: inactive; MARV entry inh: inactive; Shiga toxin inh: inactive; AMA1-RON2 inh: inactive

What do the screens show for `CC(=O)c1cccc(NC(=O)c2ccc([N+](=O)[O-])o2)c1`?
Lassa entry inh: inconclusive; MARV entry inh: inconclusive; AMA1-RON2 inh: inactive

How did O=C(Nc1cn(-c2ccccc2)nc1-c1cccs1)c1ccco1 do in these assays?
CHX counter: 18; Lassa entry inh: inactive; MARV entry inh: inconclusive; Shiga toxin inh: 92; AMA1-RON2 inh: inactive

What do the screens show for `CC(Oc1ccc(Cl)cc1Cl)c1nc(-c2ccccn2)no1` (stereo not given)?
CHX counter: 36; Lassa entry inh: inactive; MARV entry inh: inactive; Shiga toxin inh: 97; AMA1-RON2 inh: inactive

Results for CCOC(=O)C1CCN(c2c(N3CCCC(C(=O)OCC)C3)c(=O)c2=O)CC1 (stereo not given) ?
CHX counter: inactive; Lassa entry inh: inactive; MARV entry inh: inactive; Shiga toxin inh: inactive; AMA1-RON2 inh: inactive

Results for N=c1n(CCN2CCCCC2)c2ccccc2n1CC(O)c1ccc(Cl)c(Cl)c1 (stereo not given) ?
CHX counter: inactive; Lassa entry inh: inconclusive; MARV entry inh: 5.8µM; Shiga toxin inh: inactive; AMA1-RON2 inh: inactive

What do the screens show for `CCN(c1ccccc1)S(=O)(=O)c1ccc(OC)c(NC(=O)C2=NN(c3ccccc3)C(=O)CC2)c1`?
Lassa entry inh: 0.32µM; MARV entry inh: inconclusive; AMA1-RON2 inh: inactive

Compound activity (PubChem BioAssay)
